This passage reports nucleolar normality score results from the supplement of paper PMC10723795.

± gives the standard deviation of the averaged measurements.

In the assay the test system is RPE1. Briefly: nucleolar normality score relative to DMSO (fraction of DMSO control); RPE1 is a non-cancer human cell line; higher = more normal nucleoli (less nucleolar stress). As to the method:
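Selected screen hits were validated in hTERT lines (BJ5TA, CHON-002, RPE1) and cancer lines (DLD1, HCT116). Cells were immunostained for nucleolin and UBF and the nucleolar normality score was measured per field of view, with 4 fields per drug. Scores are normalized to each cell line's own DMSO control. Dose and time are not stated for this panel.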
As to `CC(C)c1cc(C(=O)N2Cc3ccc(CN4CCN(C)CC4)cc3C2)c(O)cc1O` [Onalespib], the nucleolar normality score amounted to 0.289 ± 0.0093.
As for `COc1cccc2c1C(=O)c1c(O)c3c(c(O)c1C2=O)C[C@@](O)(C(=O)CO)C[C@@H]3O[C@H]1C[C@H](N)[C@H](O)[C@H](C)O1` [Doxorubicin], the figure is 0.133 ± 0.011; as for `CC(C)c1c2cc(-c3ccnc(NC4CCC(NC5CCOCC5)CC4)n3)ccc2nn1C` (configuration not stated), 0.462 ± 0.015.
In the case of `COC[C@H](NC(=O)c1cnc(C)s1)C(=O)N[C@@H](COC)C(=O)N[C@@H](Cc1ccccc1)C(=O)[C@@]1(C)CO1` [Oprozomib] it was 0.55 ± 0.037; in that of `CN(C)CCNC(=O)c1cccn2c(=O)c3cc4ccccc4cc3nc12`, 0.0724 ± 0.012.
As for `CC(C)n1nc(-c2ccc3oc(N)nc3c2)c2c(N)ncnc21` [Sapanisertib], the figure is 0.405 ± 0.0078; as for `Cc1nc(-c2cn3c(n2)-c2ccc(-c4cnn(C(C)(C)C(N)=O)c4)cc2OCC3)n(C(C)C)n1` [Taselisib], 0.376 ± 0.0084; as for `Cc1cnc(CNC(=O)c2c(=O)c3ccc(N4CCCN(C)CC4)nc3n3c2sc2ccccc23)cn1`, 0.277 ± 0.066.
Consider `C=CCNC1=C2C[C@@H](C)C[C@H](OC)[C@H](O)[C@@H](C)/C=C(\C)[C@H](OC(N)=O)[C@@H](OC)/C=C\C=C(/C)C(=O)NC(=CC1=O)C2=O`, for which the nucleolar normality score came to 0.296 ± 0.014.
As for `CN1CC[C@H](c2c(O)cc(O)c3c(=O)cc(-c4ccccc4Cl)oc23)[C@H](O)C1` [Flavopiridol], the figure is 0.254 ± 0.019.
For `CC(C)C[C@H](NC(=O)[C@H](CCc1ccccc1)NC(=O)CN1CCOCC1)C(=O)N[C@@H](Cc1ccccc1)C(=O)N[C@@H](CC(C)C)C(=O)[C@@]1(C)CO1` [Carfilzomib], the nucleolar normality score was determined as 0.501 ± 0.086.
The compound `CCc1cnn2c(NCc3ccc[n+]([O-])c3)cc(N3CCCC[C@H]3CCO)nc12` [Dinaciclib] yielded a nucleolar normality score of 0.268 ± 0.01.
